For part of these data: Results with a measured potency or affinity are listed apart. The source made the active and inactive calls. Unless noted, the rule behind the calls is not given here.
Legend:
[1] = antimalarial activity against Dd2 strain (AID 2302;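 active = growth inhibition above 50% at the single 2 µM test dose, taken to imply half-maximal potency below 2 µM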;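 note: 0% = DMSO untreated growth and 100% = chloroquine plus artemisinin killed control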); conditions: P. falciparum Dd2 in RBCs, LDH growth readout, 72 h; at 2 µM; active compounds read high
[2] = HepG2 cytotoxicity, primary screen, cytotoxicity control for P. falciparum antimalarial project, cell-based, ATP luminescence (AID 2303;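 active = inhibition above 50%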;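 note: 0% = DMSO wells and 100% = digitonin-killed cells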); conditions: HepG2 viability, 24-48 h, at 10 µM, active compounds read high
[3] = target: L-lactate dehydrogenase (Plasmodium falciparum (isolate CDC / Honduras)) (UniProt Q27743); assay: PfLDH activity inhibition – cell lysate, 3D7 strain, counter-screen for P. falciparum growth inhibition project (AID 2304);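 note: 0% = vehicle and 100% = reference inhibitor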; conditions: P. falciparum 3D7 crude extract, LDH APAD/NBT absorbance; at 2 µM; active compounds read high
[4] = inhibition of 3D7 malaria parasite growth – strain 3D7 (AID 2306);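 note: 0% = DMSO wells and 100% = chloroquine plus artemisinin control wells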; conditions: P. falciparum 3D7 erythrocytic growth, LDH absorbance, 72 h; at 2 µM; active compounds read high
[5] = target: Calcium-dependent protein kinase 1 (Plasmodium falciparum (isolate 3D7)) (UniProt P62344); assay: PfCDPK1 kinase inhibitors, biochemical, TCAMS library (AID 1159585; cut-off not given, nearly all actives have IC50 up to about 0.98 µM;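 note: inhibitors leave more ATP so luminescence rises with inhibition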); conditions: recombinant PfCDPK1, Kinase-Glo ATP depletion luminescence
[6] = target: Plasmodium falciparum protein kinase 6 (PK6, PF3D7_1337100) (UniProt Q8IDW1); assay: PfPK6 kinase inhibitors, biochemical, TCAMS library (AID 1159586); conditions: recombinant PfPK6, Kinase-Glo ATP depletion luminescence
[7] = target: Protein kinase 7 (PK7), Plasmodium falciparum 3D7 (PF3D7_0213400) (UniProt Q7YTF7); assay: inhibition of Plasmodium PK7 catalytic activity – biochemical, TCAMS antimalarial set, Kinase-Glo luminescence (AID 1159587); conditions: recombinant PfPK7, Kinase-Glo ATP depletion luminescence
[8] = target: Calcium-dependent protein kinase 4 (Plasmodium falciparum (isolate 3D7)) (UniProt Q8IBS5); assay: PfCDPK4 kinase inhibitors, biochemical, TCAMS library (AID 1159588; cut-off not given, nearly all actives have IC50 up to about 0.91 µM); conditions: recombinant PfCDPK4, Kinase-Glo ATP depletion luminescence
Chain of Calcium-dependent protein kinase 4 (Plasmodium falciparum (isolate 3D7)) (Q8IBS5 whole entry, looked up): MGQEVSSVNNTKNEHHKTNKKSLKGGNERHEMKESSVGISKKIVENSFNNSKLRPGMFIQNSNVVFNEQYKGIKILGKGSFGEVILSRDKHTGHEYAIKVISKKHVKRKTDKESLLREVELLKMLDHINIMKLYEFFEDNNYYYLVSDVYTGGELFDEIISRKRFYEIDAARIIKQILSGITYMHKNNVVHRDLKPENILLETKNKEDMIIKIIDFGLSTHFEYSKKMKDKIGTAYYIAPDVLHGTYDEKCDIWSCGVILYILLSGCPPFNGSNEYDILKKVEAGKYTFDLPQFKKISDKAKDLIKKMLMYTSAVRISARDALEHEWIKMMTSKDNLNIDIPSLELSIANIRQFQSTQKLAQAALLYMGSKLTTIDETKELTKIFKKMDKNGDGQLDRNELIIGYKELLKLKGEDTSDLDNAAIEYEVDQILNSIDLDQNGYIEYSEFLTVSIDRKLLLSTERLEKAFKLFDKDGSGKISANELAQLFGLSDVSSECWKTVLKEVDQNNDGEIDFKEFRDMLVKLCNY

Chain of Calcium-dependent protein kinase 1 (Plasmodium falciparum (isolate 3D7)) (P62344 whole entry, looked up): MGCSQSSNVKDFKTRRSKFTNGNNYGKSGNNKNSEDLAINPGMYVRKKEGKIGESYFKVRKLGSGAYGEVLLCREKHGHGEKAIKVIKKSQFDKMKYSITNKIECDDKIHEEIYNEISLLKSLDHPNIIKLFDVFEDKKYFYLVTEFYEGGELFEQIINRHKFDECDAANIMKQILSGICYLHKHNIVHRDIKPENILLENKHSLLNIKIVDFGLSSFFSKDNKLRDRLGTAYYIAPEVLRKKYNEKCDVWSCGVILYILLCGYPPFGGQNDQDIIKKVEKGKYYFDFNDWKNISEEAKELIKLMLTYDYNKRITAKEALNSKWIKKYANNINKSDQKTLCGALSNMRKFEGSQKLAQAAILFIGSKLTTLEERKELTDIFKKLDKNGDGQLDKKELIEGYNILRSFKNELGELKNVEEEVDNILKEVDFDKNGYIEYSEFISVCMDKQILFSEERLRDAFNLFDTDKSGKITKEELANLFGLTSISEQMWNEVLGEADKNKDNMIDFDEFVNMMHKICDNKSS
Chain of L-lactate dehydrogenase (Plasmodium falciparum (isolate CDC / Honduras)) (Q27743 whole entry, looked up): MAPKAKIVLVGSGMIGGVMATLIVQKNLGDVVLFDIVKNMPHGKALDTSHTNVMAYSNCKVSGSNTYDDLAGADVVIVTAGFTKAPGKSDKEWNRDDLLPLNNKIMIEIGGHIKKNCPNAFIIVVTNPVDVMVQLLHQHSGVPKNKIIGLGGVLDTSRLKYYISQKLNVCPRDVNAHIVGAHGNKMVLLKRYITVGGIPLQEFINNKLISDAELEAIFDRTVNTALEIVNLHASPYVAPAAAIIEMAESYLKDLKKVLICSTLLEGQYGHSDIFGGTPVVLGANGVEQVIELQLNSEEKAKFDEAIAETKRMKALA
Chain of Protein kinase 7 (PK7), Plasmodium falciparum 3D7 (PF3D7_0213400) (Q7YTF7 1-343): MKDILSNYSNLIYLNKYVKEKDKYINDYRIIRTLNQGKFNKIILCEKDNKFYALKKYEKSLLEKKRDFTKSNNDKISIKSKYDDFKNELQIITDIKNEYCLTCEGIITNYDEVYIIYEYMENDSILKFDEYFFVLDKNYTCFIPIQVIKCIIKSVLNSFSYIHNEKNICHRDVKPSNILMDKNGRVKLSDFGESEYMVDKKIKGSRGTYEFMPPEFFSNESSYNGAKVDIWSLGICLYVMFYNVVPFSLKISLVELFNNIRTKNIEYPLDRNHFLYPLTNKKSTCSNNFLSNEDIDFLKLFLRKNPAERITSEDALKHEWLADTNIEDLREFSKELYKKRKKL
Chain of Plasmodium falciparum protein kinase 6 (PK6, PF3D7_1337100) (Q8IDW1 1-305): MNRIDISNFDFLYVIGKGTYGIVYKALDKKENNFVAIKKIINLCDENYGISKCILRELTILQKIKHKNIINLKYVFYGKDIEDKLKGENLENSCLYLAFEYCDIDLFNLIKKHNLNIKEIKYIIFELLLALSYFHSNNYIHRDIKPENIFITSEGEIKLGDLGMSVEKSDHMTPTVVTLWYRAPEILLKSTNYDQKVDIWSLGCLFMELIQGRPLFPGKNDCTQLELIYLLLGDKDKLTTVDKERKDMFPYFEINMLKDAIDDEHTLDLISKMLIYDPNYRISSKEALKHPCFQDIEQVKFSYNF

CN1CCN(Cc2ccc(-c3ccc4c(Nc5ccc(Oc6ccccc6)cc5)ccnc4c3)o2)CC1
inactive: inhibition [2] 23% | inhibition [3] 0% | outcome [5] | outcome [6] | outcome [7] | outcome [8]
active: growth inhibition [1] 99% | growth inhibition [4] 99%

O=C(Nc1ccc(SC(F)(F)F)cc1)Nc1ccc(Cl)c(Cl)c1
inactive: inhibition [2] 15% | inhibition [3] 4% | outcome [5] | outcome [6] | outcome [7] | outcome [8]
active: growth inhibition [1] 99% | growth inhibition [4] 98%

COc1ccccc1-n1ccnc1SCC(=O)Nc1cccc(C(F)(F)F)c1
active: growth inhibition [1] 96% | growth inhibition [4] 95%
inactive: inhibition [2] 1% | inhibition [3] -2% | outcome [5] | outcome [6] | outcome [7] | outcome [8]

COc1ccc(NC(=O)[C@H](CC(C)C)Nc2cc(C)nc(NCc3cccc(C)c3)n2)cc1
inactive: inhibition [2] 24% | inhibition [3] -1% | outcome [5] | outcome [6] | outcome [7] | outcome [8]
active: growth inhibition [1] 90% | growth inhibition [4] 101%

O=C1Nc2cccc3c2C1(CCCCN1CCC(c2c(-c4ccc(F)cc4)[nH]c4ccccc24)CC1)CCC3 (configuration not stated)
active: growth inhibition [4] 91%
inactive: growth inhibition [1] 28% | inhibition [2] 25% | inhibition [3] -4% | outcome [5] | outcome [6] | outcome [7] | outcome [8]

CCN(CC)CCN(Cc1ccc(-c2ccc(C(F)(F)F)cc2)cc1)C(=O)Cn1c(CCc2cccc(C#N)c2)nc(=O)c2ccccc21
inactive: growth inhibition [1] 47% | inhibition [2] 36% | inhibition [3] -1% | outcome [5] | outcome [6] | outcome [7] | outcome [8]
active: growth inhibition [4] 101%

COc1ccc(NC(=O)/C=C/c2ccccc2Cl)cc1OCCN1CCC(NC2CC2)CC1
inactive: inhibition [2] 23% | inhibition [3] 3% | outcome [5] | outcome [6] | outcome [7] | outcome [8]
active: growth inhibition [1] 66% | growth inhibition [4] 101%

O=C(Nc1ccnc(-c2cccnc2)n1)c1cc(C(F)(F)F)cc(C(F)(F)F)c1
inactive: growth inhibition [1] 12% | inhibition [2] 22% | inhibition [3] -4% | outcome [5] | outcome [6] | outcome [7] | outcome [8]
active: growth inhibition [4] 95%

N#Cc1cc(C(=O)c2cc(Cl)ccc2O)cn(-c2cc(Cl)cc(Cl)c2)c1=O
inactive: growth inhibition [1] 32% | inhibition [2] 34% | inhibition [3] -8% | outcome [5] | outcome [6] | outcome [7] | outcome [8]
active: growth inhibition [4] 93%

Oc1ccc(CCCNc2nc(NCc3ccccc3-c3ccccc3)nc(N3CCNCC3)n2)cc1
active: growth inhibition [4] 94%
inactive: growth inhibition [1] 48% | inhibition [2] 39% | inhibition [3] 5% | outcome [5] | outcome [6] | outcome [7] | outcome [8]

CCOc1cc(C)ccc1C1CCN(CCN2CCC(CNC(=O)c3ccc(-c4ccc(C(F)(F)F)cc4)cc3)CC2)CC1
inactive: inhibition [3] -2% | outcome [5] | outcome [6] | outcome [7] | outcome [8]
active: growth inhibition [1] 89% | inhibition [2] 53% | growth inhibition [4] 98%

Cc1cc(-c2cccc3c(C(=O)N4CCc5cc6nccc(N7CCCN(C)CC7)c6cc54)cccc23)cc(C)n1
inactive: inhibition [2] 17% | inhibition [3] 6% | outcome [5] | outcome [6] | outcome [7] | outcome [8]
active: growth inhibition [1] 100% | growth inhibition [4] 100%

O=C(Nc1ccc(C(F)(F)F)cc1)c1cccc(S(=O)(=O)NC2CCN(Cc3ccccc3)C2)c1 (configuration not stated)
inactive: growth inhibition [1] -2% | inhibition [2] 39% | inhibition [3] -5% | outcome [5] | outcome [6] | outcome [7] | outcome [8]
active: growth inhibition [4] 88%

O=C(NC1CCN(Cc2ccccc2)CC1)c1ccc(-c2nc3cc(Cl)c(Cl)cc3[nH]2)c(F)c1
active: growth inhibition [1] 83% | growth inhibition [4] 101%
inactive: inhibition [2] 4% | inhibition [3] -2% | outcome [5] | outcome [6] | outcome [7] | outcome [8]

COc1ccc2nc3cc(Cl)ccc3c(NCCNCC(O)CO)c2n1 (configuration not stated)
inactive: inhibition [2] 12% | inhibition [3] 2% | outcome [5] | outcome [6] | outcome [7] | outcome [8]
active: growth inhibition [1] 101% | growth inhibition [4] 100%

Cc1ccccc1C1CCN(C2CCC(NC(=O)c3ccc(-c4cc(C(F)(F)F)nn4C)s3)CC2)CC1 (configuration not stated)
inactive: inhibition [2] 42% | inhibition [3] -2% | outcome [5] | outcome [6] | outcome [7] | outcome [8]
active: growth inhibition [1] 68% | growth inhibition [4] 98%

C[C@H](NC(=O)c1c(CN2CCC(N3CCCCC3=O)CC2)c(-c2cccs2)nc2ccccc12)C1CCCCC1
active: growth inhibition [1] 73% | growth inhibition [4] 91%
inactive: inhibition [2] 8% | inhibition [3] 2% | outcome [5] | outcome [6] | outcome [7] | outcome [8]

Cc1cc(Nc2ccc3ccccc3c2)n2ncnc2n1
active: growth inhibition [1] 95% | growth inhibition [4] 96%
inactive: inhibition [2] 11% | inhibition [3] -2% | outcome [5] | outcome [6] | outcome [7] | outcome [8]

CNC(=O)c1cnc(Nc2ccc(N3CCN(C)CC3)cc2)nc1Nc1cccc([N+](=O)[O-])c1
inactive: inhibition [2] 31% | inhibition [3] -8% | outcome [5] | outcome [6] | outcome [7] | outcome [8]
active: growth inhibition [1] 100% | growth inhibition [4] 103%

N#Cc1ccc(NC(=O)N2CCCN(CCCCCNC(=O)/C=C/c3ccc(Cl)c(Cl)c3)CC2)cc1
active: growth inhibition [4] 100%
inactive: growth inhibition [1] 4% | inhibition [2] 32% | inhibition [3] 0% | outcome [5] | outcome [6] | outcome [7] | outcome [8]

O=C(Nc1ccc(Cl)cc1)c1ccc(CN2CCCN(Cc3cccc(Cl)c3)CC2)cc1
inactive: growth inhibition [1] 15% | inhibition [3] 1% | outcome [5] | outcome [6] | outcome [7] | outcome [8]
active: inhibition [2] 53% | growth inhibition [4] 96%

CN(C)C(=NCCCCCCN=C(NC(N)=NCc1ccc(Cl)c(Cl)c1)N(C)C)NC(N)=NCc1ccc(Cl)c(Cl)c1
active: growth inhibition [1] 99% | growth inhibition [4] 93%
inactive: inhibition [2] 20% | inhibition [3] -9% | outcome [5] | outcome [6] | outcome [7] | outcome [8]

CC(C)CNCc1ccc(-c2cccc(CN(C(=O)NCCc3ccccc3)C3CCN(Cc4ccccc4)CC3)c2)cc1
inactive: inhibition [3] -1% | outcome [5] | outcome [6] | outcome [7] | outcome [8]
active: growth inhibition [1] 94% | inhibition [2] 91% | growth inhibition [4] 100%

Cc1ccc(O)cc1C[C@@H]1C(=O)CC[C@@]2(C)[C@H]1CC[C@]2(C)O
active: growth inhibition [4] 96%
inactive: growth inhibition [1] -6% | inhibition [2] 4% | inhibition [3] 1% | outcome [5] | outcome [6] | outcome [7] | outcome [8]

O=C(Nc1cccc(Cl)c1)N(CCCn1ccnc1)Cc1csc(-c2ccc(CNCc3ccccc3)cc2)n1
active: growth inhibition [4] 102%
inactive: growth inhibition [1] 45% | inhibition [2] 11% | inhibition [3] 4% | outcome [5] | outcome [6] | outcome [7] | outcome [8]

Cc1[nH]c(C)c(-c2ccc(-c3ccc4c(c3)OCO4)nc2)c(=O)c1Br
inactive: inhibition [2] -6% | inhibition [3] -8% | outcome [5] | outcome [6] | outcome [7] | outcome [8]
active: growth inhibition [1] 96% | growth inhibition [4] 96%

COc1c(C2CCN(CCCCNC(=O)c3ccc(-c4ccc(C(F)(F)F)cc4)c(C(=O)OC(C)C)c3)CC2)ccc2c1CCCC2
active: growth inhibition [4] 90%
inactive: growth inhibition [1] 30% | inhibition [2] 24% | inhibition [3] 0% | outcome [5] | outcome [6] | outcome [7] | outcome [8]

N#Cc1cccc(NC(=O)Nc2cccc(-c3ccc(-c4nc5ccc(C(F)(F)F)cc5[nH]4)cc3)c2)c1
inactive: inhibition [3] -8% | outcome [5] | outcome [6] | outcome [7] | outcome [8]
active: growth inhibition [1] 99% | inhibition [2] 54% | growth inhibition [4] 102%

CCCCNCc1ccc(OCc2cccc(COc3ccc(CNCCCC)cc3)c2)cc1
inactive: growth inhibition [1] 35% | inhibition [3] 5% | outcome [5] | outcome [6] | outcome [7] | outcome [8]
active: inhibition [2] 98% | growth inhibition [4] 100%

Fc1ccc2[nH]c3c(NCCCN4CCOCC4)ncnc3c2c1
active: growth inhibition [4] 98%
inactive: growth inhibition [1] 2% | inhibition [2] 14% | inhibition [3] -4% | outcome [5] | outcome [6] | outcome [7] | outcome [8]

CO/C(=C\C=C\c1cc2cc(Cl)c(Cl)cc2[nH]1)C(=O)NCCCN1CCN(c2cccc(OCC(=O)Nc3ccccc3)c2)CC1
inactive: inhibition [2] 49% | inhibition [3] -1% | outcome [5] | outcome [6] | outcome [7] | outcome [8]
active: growth inhibition [1] 81% | growth inhibition [4] 100%

O=C(Nc1ccc2c(c1)OCO2)NC1CCN(c2ccnc(Nc3ccc(F)cc3)n2)C1 (configuration not stated)
inactive: inhibition [2] 5% | inhibition [3] 3% | outcome [5] | outcome [6] | outcome [7] | outcome [8]
active: growth inhibition [1] 89% | growth inhibition [4] 100%

CCN(CC)CCCCNc1cc(-c2[nH]c(C(C)(C)C)nc2-c2ccc3cc(OC)ccc3c2)ccn1
active: growth inhibition [1] 76% | growth inhibition [4] 85%
inactive: inhibition [2] 23% | inhibition [3] 5% | outcome [5] | outcome [6] | outcome [7] | outcome [8]

NC1CCN(c2nc(NCCc3ccc(O)cc3)nc(NCc3ccccc3-c3ccccc3)n2)CC1
inactive: growth inhibition [1] 32% | inhibition [2] 14% | inhibition [3] 4% | outcome [5] | outcome [6] | outcome [7] | outcome [8]
active: growth inhibition [4] 99%

COc1ccccc1C(C)NCC(=O)Nc1cccc(C(=O)Nc2cccc(C(F)(F)F)c2)c1 (configuration not stated)
inactive: growth inhibition [1] 39% | inhibition [2] 34% | inhibition [3] 5% | outcome [5] | outcome [6] | outcome [7] | outcome [8]
active: growth inhibition [4] 91%

Cc1ccc(O)cc1Nc1ccnc2ccc(-c3cccc(CNCCN(C)C)c3)cc12
active: growth inhibition [4] 100%
inactive: growth inhibition [1] 46% | inhibition [2] -7% | inhibition [3] -3% | outcome [5] | outcome [6] | outcome [7] | outcome [8]

COC(=O)c1cccc(NC(=O)NC2CCN(c3ccnc(Nc4ccc(OC)cc4)n3)C2)c1 (configuration not stated)
active: growth inhibition [1] 65% | growth inhibition [4] 99%
inactive: inhibition [2] 1% | inhibition [3] -3% | outcome [5] | outcome [6] | outcome [7] | outcome [8]

Nc1ccc(Oc2ccc(Cc3cnc(N)nc3N)cc2)cc1
inactive: growth inhibition [1] 5% | inhibition [2] 10% | inhibition [3] -3% | outcome [5] | outcome [6] | outcome [7] | outcome [8]
active: growth inhibition [4] 86%

Cc1ccccc1C1CCN(c2ncc(C(=O)Nc3ccccc3)cc2Cl)CC1
inactive: inhibition [2] 29% | inhibition [3] -3% | outcome [5] | outcome [6] | outcome [7] | outcome [8]
active: growth inhibition [1] 83% | growth inhibition [4] 83%

From PubChem BioAssay
